Screening results deposited in PubChem BioAssay by National Center for Advancing Translational Sciences (NCATS).
MmCpn inh: M. maripaludis TRiC chaperonin inhibition. purified Mm-Cpn ATPase, ADP Transcreener TR-FRET. Potency, µM (top dose mostly 76.9 µM), actives largely listed as inhibitors. actives 0.031% (n = 330,000). AID 504842; also: nearly all actives have a fitted effect of over 80% in size
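Eu-cryptate anti-ADP/ADP-d2 competition gives a ratio inversely related to ADP. Enzyme at 25 nM was pre-exposed to compound for 10 min, then given 10 uM ATP for 30 min, 37°C throughout.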
CCT modulator: changes cytosolic chaperonin activity; activity change, % (test concentration not listed), hits read low; AID 651819; actives 0.3% (n = 360,000); purified chaperonin ATPase assay, HTRF ADP detection, 30 min; in the data active = activity change below about -30%
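Nucleotide hydrolysis assay: TRiC at 20–40 nM final (set by batch activity) with 10 uM ATP, 30 min at 37 °C, in presence of 76 uM compound. Detection by competitive ADP HTRF, 30 min ambient.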
TDP-43 yeast inh: inhibitors of TDP-43 toxicity in yeast; TDP-43 expressing yeast growth rescue, BacTiter-Glo, 24 h; Potency, µM (series often up to 46.1 µM), actives largely listed as activators; AID 652104; actives 1.8% (n = 410,000); also: nearly all actives have a fitted effect of over 50% in size
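Readout is BacTiter-Glo luminescence of cell growth, so inhibitors register as activators. TDP-43-expressing yeast at OD600=0.02 in galactose medium, after raffinose pregrowth to mid-log, were incubated with compound for 24 hr at 30 deg C.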
aSyn rescue: alpha-synuclein toxicity inhibition in yeast; Potency, µM (highest dose often 46.1 µM), actives largely listed as activators; actives 0.14% (n = 370,000); Yeast expressing alpha-synuclein, growth rescue, BacTiter-Glo, 24 h; AID 652106; also: nearly all actives have a fitted effect of over 65% in size
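Screening used galactose-induced yeast with toxic alpha-synuclein levels, exposed to compound for 24 hr at 30 deg C. Cell growth, read with BacTiter-Glo luminescence, gave the measured signal.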
FUS suppressor: rescues growth of FUS-expressing yeast. AID 1347120. Potency, µM (top dose mostly 76.6 µM), actives largely listed as activators. S. cerevisiae FUS-expressing, growth rescue, OD600, 24 h. actives 0.24% (n = 390,000); also: nearly all actives have a fitted effect of over 55% in size
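Absorbance at 600 nm, taken 24hr after compound addition, measured rescue of FUS-yeast growth at 30C. Induction used 2% galactose with seeding at OD 0.005. Controls: CP55940 from 92uM final, DMSO only.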
Abeta yeast res: A-beta toxicity reversal in yeast; actives 0.063% (n = 410,000); Potency, µM (top dose mostly 46.1 µM), hits mostly activators; yeast expressing A-beta42, growth rescue, OD600, 48 h; response scale: 0% DMSO, 100% iron-clioquinol control; also: nearly all actives have a fitted effect of over 55% in size
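Growth rescue measured by 600 nm absorbance after 48 h yeast culture at 30 C with compound. Values normalized between DMSO and an equimolar ferric chloride plus clioquinol control.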
Large screens that a line does not name were inactive. Rows were chosen to be rich in hits. Some 2.3% of all compounds tested hit in one or more screens of this group. Unless noted, calls follow the shape of the dose curve; as a rule, active = well fitted curve in the direction sought with a large enough effect; inconclusive = small, poorly fitted or top-dose-only effect, or another doubt; inactive = no such curve, though single readings can be large; an effect the other way counts as inactive or inconclusive.

CCOc1ccc(OCCN2C(=O)NC3(CCCc4ccccc43)C2=O)cc1 (stereo not given)	TDP-43 yeast inh 35.5µM
O=C(CSc1ccc(Br)c2cccc(Cl)c12)Nc1ccc(S(=O)(=O)Nc2nccs2)cc1	MmCpn inh inconclusive, CCT modulator -36.7
COc1ccccc1/C=C1\C=Cc2ccccc21	none (no result: MmCpn inh, CCT modulator, TDP-43 yeast inh, FUS suppressor, Abeta yeast res)
COc1cccc(C(=O)OCC(=O)NCCNC(=O)COC(=O)c2cccc(OC)c2OC)c1OC	none (no result: FUS suppressor)
CCOC(=O)n1c(=O)oc2ccc(Cl)cc21	TDP-43 yeast inh 10µM
COc1ccc(NC(=O)c2ccco2)cc1NC(=O)c1cccc(C)c1OC	TDP-43 yeast inh inconclusive (no result: MmCpn inh, CCT modulator, aSyn rescue)
CC(=O)Nc1ccc(S(=O)(=O)N2CCN(S(=O)(=O)c3ccccc3)CC2)cc1	none
O=C(OCC(=O)C12CC3CC(CC(C3)C1)C2)c1ccc(CO)cc1	TDP-43 yeast inh inconclusive
CC(=O)/C(N=Nc1nc2c([nH]1)c(=O)n(C)c(=O)n2C)=C(\C)O	FUS suppressor 2.2µM
Cc1nc2ccc(NC(=O)c3cccc(C(F)(F)F)c3)cc2o1	TDP-43 yeast inh 11µM
CCC(=O)NC(=S)Nc1cccc(NC(=O)c2ccccc2Cl)c1	TDP-43 yeast inh 14.1µM
O=C(O)c1cc(N/N=C/c2ccncc2)ccc1Cl	none
COc1cccc(C(=O)Nc2nnc(-c3ccc(Cl)cc3)o2)c1	TDP-43 yeast inh 3.2µM, aSyn rescue inconclusive, Abeta yeast res inconclusive
O=C(Nc1cccc(Br)c1)c1ccccc1-c1ccccc1	TDP-43 yeast inh 16µM, Abeta yeast res inconclusive
Cc1noc(C)c1C(=O)Nc1ccccc1N1CCOCC1	CCT modulator -30
Cc1ccc(NC(=O)N2CCC(N(C)CCC(C)C)CC2)cc1F	none (no result: MmCpn inh, CCT modulator, TDP-43 yeast inh, aSyn rescue, Abeta yeast res)
O=C1CCCN1CCCN=c1c([N+](=O)[O-])nn(-c2ccc(Cl)cc2)n1O	TDP-43 yeast inh 14.1µM, FUS suppressor inconclusive
O=[N+]([O-])c1nn(-c2ccc3c(c2)OCCO3)n(O)c1=NC1CCCCCC1	TDP-43 yeast inh 16µM
CCN(CC)c1nc2c(S(=O)(=O)c3cccc(Cl)c3)nnn2c2ccsc12	FUS suppressor inconclusive (no result: MmCpn inh, CCT modulator, aSyn rescue)
CCOC(=O)c1ccc(N2C(=O)CC(N3CCC(Nc4ccc(F)cc4)CC3)C2=O)cc1 (stereo not given)	CCT modulator -65
O=C(Cc1ccc(Cl)cc1Cl)OCC(=O)c1ccc[nH]1	TDP-43 yeast inh 18µM
O=C(Oc1ccc2c(c1)OCO2)C12CC3CC(CC(C3)C1)C2	TDP-43 yeast inh inconclusive
Fc1ccc2cnc(-c3ccccc3)c(-c3ccc(C(F)(F)F)cc3)c2c1	none
COc1ccc(-c2nnc(SCC(=O)Nc3cc(F)ccc3C)o2)cc1	TDP-43 yeast inh 11µM, Abeta yeast res inconclusive
COc1ccc(N2CC(NC(=O)c3ccc4c(c3)OCO4)CC2=O)cc1OC (stereo not given)	none (no result: MmCpn inh, CCT modulator, aSyn rescue)
Nc1nn(-c2ccccc2)c(N)c1N=Nc1cccc(F)c1	TDP-43 yeast inh inconclusive
CCOC(=O)C1=C(SCC)c2cc3c(n2C1=O)CCCC3	none
Cn1c(=O)c2[nH]c(N=NN3CCCCC3)nc2n(C)c1=O	none (no result: MmCpn inh)
COc1ccc(NC(=O)CCn2nc(-c3ccccc3OC)c3c(C)cc(C)nc32)cc1	TDP-43 yeast inh 14µM (no result: MmCpn inh, CCT modulator, aSyn rescue)
COCCNc1ncnc2c1c(-c1ccccc1)cn2-c1cccc(Cl)c1	TDP-43 yeast inh 35µM, FUS suppressor inconclusive (no result: MmCpn inh, CCT modulator, aSyn rescue)
Cc1ccc(CNCc2cn[nH]c2-c2ccc(C)cc2)cc1	none (no result: MmCpn inh, CCT modulator, TDP-43 yeast inh, FUS suppressor, Abeta yeast res)
CCOc1cc2c(cc1OCC)C(c1ccc(F)cc1)NCC2 (stereo not given)	none (no result: MmCpn inh)
COC(=O)c1sccc1S(=O)(=O)N1CCN(c2cccc(C)c2)C(C)C1 (stereo not given)	TDP-43 yeast inh 14µM (no result: MmCpn inh, CCT modulator, aSyn rescue)
FC(F)(F)c1nc(Sc2ncccc2C(F)(F)F)n[nH]1	TDP-43 yeast inh 12.6µM
CCOc1ccc(-n2c(SCC(=O)c3ccccc3Cl)nnc2-c2ccncc2)cc1	FUS suppressor 17.8µM (no result: MmCpn inh, CCT modulator, TDP-43 yeast inh, aSyn rescue, Abeta yeast res)
COc1ccc2ncc(S(=O)(=O)c3ccccc3)c(N3CCN(c4ccccc4)CC3)c2c1	MmCpn inh inconclusive, TDP-43 yeast inh 16µM, aSyn rescue inconclusive
